Results on eight compounds are retold here after PubChem BioAssay (NCI).

About 83,000 compounds went through this panel and 20% of them were active in at least one assay; those are over-represented in the sample as a whole.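 In brief: 96-well plates, 48 h treatment, single concentration, percent growth endpoint.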 Values without a mark were called inactive. The source made the active and inactive calls. How the source made its calls: active means growth percent below 10; inactive means the rest.

Some test systems named below: HCT-15 colon; HT29 colon; SNB-75 CNS; SNB-19 CNS; PC-3 prostate; SK-MEL-5 melanoma; UACC-62 melanoma; LOX IMVI melanoma; SK-MEL-28 melanoma; SK-MEL-2 melanoma; EKVX NSCLC; SN12C renal; TK-10 renal; ACHN renal; CAKI-1 renal; CCRF-CEM leukemia; MOLT-4 leukemia; UO-31 renal; A498 renal; U251 CNS.
Common to all, as to test: NCI-60 one-dose screen, 48 h (100 = growth as untreated, 0 = no growth, -100 = all killed)
Conditions in all cases: 10 µM unless noted

In the case of `CO[C@@H]1[C@H](N(C)C(=O)c2ccccc2)C[C@@H]2O[C@]1(C)n1c3ccccc3c3c4c(c5c6ccccc6n2c5c31)C(=O)NC4=O`, the growth was 25% in the experiment with HCT-15 colon; 42.8% in the experiment with HT29 colon; -14.8% (active) with SNB-75 CNS; 63.6% in the experiment on SNB-19 CNS; 26.3% in the experiment on PC-3 prostate; 40% in the experiment with SK-MEL-5 melanoma. Also, the growth in the experiment on UACC-62 melanoma was 34.1%; with LOX IMVI melanoma it was 31.4%; in the experiment on SK-MEL-28 melanoma, 83.1%; in the experiment with SK-MEL-2 melanoma, 55.1%; in the experiment with EKVX NSCLC, 27.9%; in the experiment with SN12C renal, 33.4%. The growth was -20.3% (active) in the experiment with TK-10 renal; 35.4% with ACHN renal; -10.8% (active) in the experiment on CAKI-1 renal; 44.5% in the experiment with CCRF-CEM leukemia; 32.8% in the experiment on MOLT-4 leukemia.

With `NC(=O)c1cccc(-c2cc(C(N)=O)ccc2Cl)c1`, the growth is 33.8% with HCT-15 colon; 8.86% (active) in the experiment on HT29 colon; -19.6% (active) in the experiment on SNB-75 CNS; 41.6% with SNB-19 CNS; 29.6% in the experiment with PC-3 prostate; 14.9% in the experiment with SK-MEL-5 melanoma. Also, the growth was 35.7% in the experiment on UACC-62 melanoma; 42.1% in the experiment on LOX IMVI melanoma; 58.8% in the experiment with SK-MEL-28 melanoma; 34.5% in the experiment with SK-MEL-2 melanoma; 35.7% in the experiment on EKVX NSCLC; 50% with SN12C renal. Also, the growth is 45.7% in the experiment with UO-31 renal; 51.2% in the experiment with TK-10 renal; 36.3% in the experiment on ACHN renal; 31.8% in the experiment with CAKI-1 renal; -5.64% (active) in the experiment with A498 renal; 7.74% (active) with CCRF-CEM leukemia. In the experiment with MOLT-4 leukemia, the growth was 26.9%.

Take `Clc1ccc(C2CC(c3cccc(Nc4ccncc4)c3)=NN2c2cc(Cl)cc(Cl)c2)cc1` (configuration not stated): the growth in the experiment with HCT-15 colon was -25.2% (active); in the experiment with HT29 colon, 5.22% (active); with SNB-75 CNS it was 82.8%; in the experiment on SNB-19 CNS, 89.2%; in the experiment with PC-3 prostate, 48.9%; in the experiment on SK-MEL-5 melanoma it was 88.9%. In addition, the growth was 101% with UACC-62 melanoma; -44.6% (active) with LOX IMVI melanoma; 74.2% in the experiment on SK-MEL-28 melanoma; 107% in the experiment on SK-MEL-2 melanoma; 74.3% in the experiment with EKVX NSCLC; 76.3% in the experiment with SN12C renal. Also, the growth is 71.2% in the experiment on UO-31 renal; 94.8% in the experiment with TK-10 renal; 77.2% in the experiment on ACHN renal; 55.3% with CAKI-1 renal; 85.6% in the experiment on A498 renal; 11.3% in the experiment with CCRF-CEM leukemia. The growth with MOLT-4 leukemia is 7.7% (active).

Consider `COc1ccc(Nc2nc(N)nc3c2CCc2occc2-3)cc1`, for which the growth in the experiment on HCT-15 colon is 92%; in the experiment on HT29 colon, 87%; in the experiment with SNB-75 CNS, 95%; with SNB-19 CNS, 99.4%; with U251 CNS it was 103%; with PC-3 prostate it was 90.4%. Further, the growth in the experiment on SK-MEL-5 melanoma was 94.6%; with UACC-62 melanoma, 93.9%; in the experiment with LOX IMVI melanoma, 93.1%; with SK-MEL-28 melanoma, 106%; with SK-MEL-2 melanoma, 106%; in the experiment on EKVX NSCLC it was 84.1%. Also, the growth in the experiment on UO-31 renal is 83.7%; in the experiment on TK-10 renal it was 121%; with ACHN renal it was 104%; with A498 renal it was 98.2%; in the experiment on CCRF-CEM leukemia, 97.3%; in the experiment on MOLT-4 leukemia it was 94.3%.

Take `O=C(Nc1nc2ccc(S(=O)(=O)Nc3ccc(C4(C(F)(F)F)CC4)cc3)cc2[nH]1)c1cnccn1`: the growth is 29.5% in the experiment on HCT-15 colon; 15.6% in the experiment with HT29 colon; -27.1% (active) in the experiment on SNB-75 CNS; 40.3% in the experiment with SNB-19 CNS; 38% with U251 CNS; 27.7% in the experiment on PC-3 prostate. In addition, the growth is 26.1% in the experiment on SK-MEL-5 melanoma; 40% in the experiment on UACC-62 melanoma; 38.3% with LOX IMVI melanoma; 57.2% in the experiment with SK-MEL-28 melanoma; 56.3% in the experiment with SK-MEL-2 melanoma; 65.3% in the experiment with EKVX NSCLC. For the same compound, the growth is 40.3% with UO-31 renal; 65.9% with TK-10 renal; 28.6% with CAKI-1 renal; 19.9% in the experiment on CCRF-CEM leukemia; 38.7% with MOLT-4 leukemia.

As to `CCn1ccnc1C(=O)/C=C/c1ccc(CC(=O)Nc2ccc(F)cc2)cc1`, the growth is 13.2% in the experiment with HCT-15 colon; -27.6% (active) in the experiment on HT29 colon; 6.23% (active) in the experiment on SNB-75 CNS; 14.9% in the experiment on SNB-19 CNS; 33% with PC-3 prostate; 29.3% in the experiment with SK-MEL-5 melanoma. In addition, the growth is 55.6% in the experiment on UACC-62 melanoma; 13.9% in the experiment with LOX IMVI melanoma; 79.8% in the experiment with SK-MEL-28 melanoma; 97.8% in the experiment on SK-MEL-2 melanoma; 55.2% in the experiment on EKVX NSCLC; 26.2% with SN12C renal. Besides, the growth in the experiment on UO-31 renal was 39.8%; in the experiment with ACHN renal, 63.6%; in the experiment on CAKI-1 renal, 34.1%; with CCRF-CEM leukemia, 7.58% (active); in the experiment on MOLT-4 leukemia, 24.2%.

In the case of `CCCCc1ccc(Nc2nnc(SCC(=O)NC(=O)NCC)s2)cc1`, the growth with HCT-15 colon is 99.9%; in the experiment on HT29 colon, 103%; in the experiment with SNB-75 CNS, 83%; in the experiment on SNB-19 CNS, 119%; with PC-3 prostate, 91%; with SK-MEL-5 melanoma, 103%. Besides, the growth with UACC-62 melanoma was 78.2%; in the experiment on LOX IMVI melanoma, 94.1%; in the experiment with SK-MEL-28 melanoma it was 105%; with SK-MEL-2 melanoma, 90.8%; in the experiment on EKVX NSCLC, 110%; with UO-31 renal, 84.4%. For the same compound, the growth in the experiment with TK-10 renal is 107%; in the experiment with ACHN renal, 101%; in the experiment on CAKI-1 renal it was 115%; with A498 renal, 96.6%; in the experiment on MOLT-4 leukemia, 100%.

As for `COc1ccc(-c2nc(N/N=C/c3ccco3)nc(N3CCOCC3)c2C#N)cc1`, the growth was 88.3% in the experiment with HCT-15 colon; 91% in the experiment on HT29 colon; 15.6% in the experiment on SNB-75 CNS; 88.9% in the experiment on SNB-19 CNS; 59.5% in the experiment on PC-3 prostate; 80.4% in the experiment with SK-MEL-5 melanoma. The growth in the experiment with UACC-62 melanoma is 75.6%; in the experiment on LOX IMVI melanoma, 88.3%; with SK-MEL-28 melanoma, 80.8%; in the experiment with SK-MEL-2 melanoma it was 91.4%; with EKVX NSCLC it was 82.3%; in the experiment with UO-31 renal it was 28.7%. Besides, the growth in the experiment with TK-10 renal is 89.8%; in the experiment on ACHN renal it was 78.3%; with CAKI-1 renal, 59%; in the experiment with A498 renal, 6.67% (active); with CCRF-CEM leukemia it was 74.2%; in the experiment on MOLT-4 leukemia it was 62.2%.
